Where “and” joins values, the source holds several entries; their conditions need not be identical. Equal values may be shown once. In all, about 5,500 compounds went through this assay and about 2,000 (36%) were called active. Roughly 18% stayed inconclusive and do not appear here. Rule as the data show it: active = normalized growth mostly below about 0.91 (no sharp cut-off); inconclusive = no clear call, values can overlap the other calls; inactive = mostly above about 0.92. The list shows a part of the results.
Experiment: chemical genetic growth profiling, strain panel (AID 1159580);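 also: tested at 20 µM; growth read once vehicle control cultures reached saturation at 30 °C; 1 = growth at the plate median or of vehicle wells; lower values mean less growth of the strain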
Conditions: growth OD

Measured: normalized growth

CN(C)c1nc(N(C)C)nc(N(C)C)n1
inactive: S. cerevisiae deletion strains, locus YKL009W, strain mrt4, stronger effect = lower value 1 | S. cerevisiae deletion strains, locus YKL068W, stronger effect = lower value 1.01 | S. cerevisiae deletion strains, locus YKL085W, strain MDH1 (second series), stronger effect = lower value 1.01 | S. cerevisiae deletion strains, locus YKL085W, strain MDH1, stronger effect = lower value 1.01 | S. cerevisiae deletion strains, locus YKL160W, strain elf1, stronger effect = lower value 0.985 | S. cerevisiae deletion strains, locus YKL190W, strain CNB1, stronger effect = lower value 1.01 | S. cerevisiae deletion strains, locus YKR001C, strain vps1, stronger effect = lower value 1.01 | S. cerevisiae deletion strains, locus YKR026C, strain gcn3, stronger effect = lower value 0.978 | S. cerevisiae deletion strains, locus YKR091W, strain srl3, stronger effect = lower value 0.962 | S. cerevisiae deletion strains, locus YLL001W, strain dnm1, stronger effect = lower value 0.969 | S. cerevisiae deletion strains, locus YLL026W, stronger effect = lower value 0.977 | S. cerevisiae deletion strains, locus YLL041C, strain sdh2, stronger effect = lower value 0.983 | S. cerevisiae deletion strains, locus YLR027C, strain aat2, stronger effect = lower value 0.969 | S. cerevisiae deletion strains, locus YLR039C, strain RIC1, stronger effect = lower value 0.964 | S. cerevisiae deletion strains, locus YLR058C, strain SHM2, stronger effect = lower value 1.01 | S. cerevisiae deletion strains, locus YLR102C, strain apc9, stronger effect = lower value 1.01 | S. cerevisiae deletion strains, locus YLR113W, strain HOG1, stronger effect = lower value 0.948 | S. cerevisiae deletion strains, locus YLR221C, strain rsa3, stronger effect = lower value 0.945 | S. cerevisiae deletion strains, locus YLR258W, strain gsy2, stronger effect = lower value 0.987 | S. cerevisiae deletion strains, locus YLR262C, strain YPT6 (second series), stronger effect = lower value 0.932 | S. cerevisiae deletion strains, locus YLR262C, strain YPT6, stronger effect = lower value 0.986 | S. cerevisiae deletion strains, locus YLR268W, strain sec22, stronger effect = lower value 1.02 | S. cerevisiae deletion strains, locus YLR320W, strain mms22, stronger effect = lower value 0.949 | S. cerevisiae deletion strains, locus YLR330W, strain CHS5, stronger effect = lower value 1.01 | S. cerevisiae deletion strains, locus YLR342W, strain FKS1 (second series), stronger effect = lower value 1 | S. cerevisiae deletion strains, locus YLR342W, strain FKS1, stronger effect = lower value 0.968 | S. cerevisiae deletion strains, locus YLR357W, strain rsc2, stronger effect = lower value 0.978 | S. cerevisiae deletion strains, locus YLR370C, strain arc18, stronger effect = lower value 0.964 | S. cerevisiae deletion strains, locus YLR371W, strain rom2, stronger effect = lower value 1.01 | S. cerevisiae deletion strains, locus YLR384C, strain iki3, stronger effect = lower value 0.951 | S. cerevisiae deletion strains, locus YLR418C, strain cdc73, stronger effect = lower value 1.05 | S. cerevisiae deletion strains, locus YML016C, strain PPZ1, stronger effect = lower value 1.01 | S. cerevisiae deletion strains, locus YML032C, strain rad52, stronger effect = lower value 1.02 | S. cerevisiae deletion strains, locus YML120C, strain ndi1, stronger effect = lower value 0.952 | S. cerevisiae deletion strains, locus YML124C, strain tub3, stronger effect = lower value 1.02 | S. cerevisiae deletion strains, locus YMR058W, strain fet3, stronger effect = lower value 0.969 | S. cerevisiae deletion strains, locus YMR078C, strain ctf18, stronger effect = lower value 1.02 | S. cerevisiae deletion strains, locus YMR125W, strain sto1, stronger effect = lower value 0.97 | S. cerevisiae deletion strains, locus YMR129W, stronger effect = lower value 0.992 | S. cerevisiae deletion strains, locus YMR205C, strain PFK2, stronger effect = lower value 0.945 | S. cerevisiae deletion strains, locus YMR223W, strain ubp8, stronger effect = lower value 1.02 | S. cerevisiae deletion strains, locus YMR231W, strain pep5, stronger effect = lower value 0.979 | S. cerevisiae deletion strains, locus YMR263W, strain SAP30, stronger effect = lower value 1.01 | S. cerevisiae deletion strains, locus YMR307W, strain GAS1, stronger effect = lower value 1.03 and 1.01 | S. cerevisiae deletion strains, locus YNL067W, strain RPL9B, stronger effect = lower value 1 | S. cerevisiae deletion strains, locus YNL071W, strain lat1, stronger effect = lower value 0.982 | S. cerevisiae deletion strains, locus YNL128W, strain TEP1, stronger effect = lower value 1.02 | S. cerevisiae deletion strains, locus YNL153C, strain GIM3, stronger effect = lower value 0.995 | S. cerevisiae deletion strains, locus YNL175C, strain NOP13, stronger effect = lower value 0.992 | S. cerevisiae deletion strains, locus YNL183C, strain NPR1, stronger effect = lower value 0.92 | S. cerevisiae deletion strains, locus YNL197C, strain WHI3, stronger effect = lower value 0.997 | S. cerevisiae deletion strains, locus YNL209W, strain ssb2, stronger effect = lower value 0.978 | S. cerevisiae deletion strains, locus YNL224C, strain SQS1, stronger effect = lower value 0.993 | S. cerevisiae deletion strains, locus YNL233W, strain BNI4, stronger effect = lower value 1 | S. cerevisiae deletion strains, locus YNL248C, strain rpa49, stronger effect = lower value 0.959 | S. cerevisiae deletion strains, locus YNL250W, strain rad50, stronger effect = lower value 1.04 | S. cerevisiae deletion strains, locus YNL271C, strain bni1, stronger effect = lower value 1.02 | S. cerevisiae deletion strains, locus YNL298W, strain CLA4, stronger effect = lower value 1.02 | S. cerevisiae deletion strains, locus YNL307C, strain MCK1, stronger effect = lower value 1.02 | S. cerevisiae deletion strains, locus YNL322C, strain KRE1 (second series), stronger effect = lower value 0.954 | S. cerevisiae deletion strains, locus YNL322C, strain KRE1, stronger effect = lower value 0.996 | S. cerevisiae deletion strains, locus YNR049C, strain mso1, stronger effect = lower value 0.96 | S. cerevisiae deletion strains, locus YNR052C, strain pop2, stronger effect = lower value 1.02 | S. cerevisiae deletion strains, locus YOL006C, strain TOP1, stronger effect = lower value 1 | S. cerevisiae deletion strains, locus YOL012C, strain htz1 0.788 | S. cerevisiae deletion strains, locus YOL147C, strain pex11, stronger effect = lower value 1.02 | S. cerevisiae deletion strains, locus YOR001W, strain rrp6, stronger effect = lower value 0.987 | S. cerevisiae deletion strains, locus YOR061W, strain CKA2, stronger effect = lower value 1.01 | S. cerevisiae deletion strains, locus YOR069W, strain VPS5, stronger effect = lower value 1 | S. cerevisiae deletion strains, locus YOR070C, strain gyp1, stronger effect = lower value 0.984 | S. cerevisiae deletion strains, locus YOR080W, strain dia2, stronger effect = lower value 0.974 | S. cerevisiae deletion strains, locus YOR083W, strain WHI5 (second series), stronger effect = lower value 1.03 | S. cerevisiae deletion strains, locus YOR083W, strain WHI5, stronger effect = lower value 0.956 | S. cerevisiae deletion strains, locus YOR106W, strain vam3, stronger effect = lower value 0.928 | S. cerevisiae deletion strains, locus YOR136W, strain idh2, stronger effect = lower value 1.02 | S. cerevisiae deletion strains, locus YOR144C, strain elg1, stronger effect = lower value 1.01 | S. cerevisiae deletion strains, locus YOR184W, strain ser1, stronger effect = lower value 1.02 | S. cerevisiae deletion strains, locus YOR231W, strain MKK1, stronger effect = lower value 0.962 | S. cerevisiae deletion strains, locus YOR265W, strain rbl2, stronger effect = lower value 0.971 | S. cerevisiae deletion strains, locus YOR270C, strain vph1, stronger effect = lower value 0.953 | S. cerevisiae deletion strains, locus YOR290C, strain snf2, stronger effect = lower value 0.919 | S. cerevisiae deletion strains, locus YOR316C, strain cot1, stronger effect = lower value 1.02 | S. cerevisiae deletion strains, locus YPL051W, strain arl3, stronger effect = lower value 0.979 | S. cerevisiae deletion strains, locus YPL055C, strain LGE1, stronger effect = lower value 1.01 | S. cerevisiae deletion strains, locus YPL078C, strain atp4, stronger effect = lower value 0.975 | S. cerevisiae deletion strains, locus YPL106C, strain sse1, stronger effect = lower value 0.951 | S. cerevisiae deletion strains, locus YPL240C, strain hsp82, stronger effect = lower value 0.974 | S. cerevisiae deletion strains, locus YPL256C, strain CLN2, stronger effect = lower value 0.975 | S. cerevisiae deletion strains, locus YPR119W, strain clb2, stronger effect = lower value 1.01 | S. cerevisiae deletion strains, locus YPR141C, strain kar3, stronger effect = lower value 1.02 | S. cerevisiae deletion strains, locus YPR163C, strain tif3, stronger effect = lower value 1.02 | S. cerevisiae deletion strains, locus YPR167C, strain met16, stronger effect = lower value 1.01 | S. cerevisiae deletion strains, strain wtn01, stronger effect = lower value 1.02 | S. cerevisiae strains, strain wild type, stronger effect = lower value 1.01

Reference: PubChem BioAssay AID1159580 (chemical genetic matrix, 2015)
